Assay outcomes deposited in PubChem by several laboratories.
MPTP block: permeability transition pore inhibition; isolated mouse mitochondria, Ca2+ swelling absorbance, 30 min; inhibition, % at 10 µM; 1.4% of 360,000 active;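 active = inhibition of 50% or more, scaled per plate between neutral and stimulator controls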;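 also: 0% = DMSO wells given calcium and 100% = 1 mM EGTA wells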
CSC inhib: cancer stem cell inhibition; cancer stem cell-like cells viability, luminescence; inhibition, % at 7.5 µM; 1.1% of 300,000 active; in the data active = inhibition above about 75%; tested in HMLE shEcad cells
Mdm2-MdmX inh: inhibitors of human Mdm2/MdmX interaction | SaOS-2 split-luciferase Mdm2/MdmX complementation, luminescence | inhibition, % at 8 µM | 3% of 330,000 active | O15151+Q00987 | AID 485346;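 active = inhibition of at least 50% at 8 µM in the primary screen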
Target sequence (O15151 whole entry, looked up): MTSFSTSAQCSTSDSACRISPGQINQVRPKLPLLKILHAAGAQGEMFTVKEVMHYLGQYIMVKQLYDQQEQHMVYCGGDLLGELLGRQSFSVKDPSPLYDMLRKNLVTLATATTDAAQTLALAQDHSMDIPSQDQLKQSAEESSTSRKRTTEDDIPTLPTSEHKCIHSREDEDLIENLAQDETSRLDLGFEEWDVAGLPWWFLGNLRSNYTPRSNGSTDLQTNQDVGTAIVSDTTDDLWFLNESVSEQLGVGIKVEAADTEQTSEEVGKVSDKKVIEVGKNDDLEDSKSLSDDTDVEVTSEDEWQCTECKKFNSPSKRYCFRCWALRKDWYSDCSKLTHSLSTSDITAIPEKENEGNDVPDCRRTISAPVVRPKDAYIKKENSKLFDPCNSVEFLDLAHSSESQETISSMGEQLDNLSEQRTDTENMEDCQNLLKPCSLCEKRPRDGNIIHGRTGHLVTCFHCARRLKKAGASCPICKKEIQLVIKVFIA
Target sequence (Q00987 whole entry, looked up): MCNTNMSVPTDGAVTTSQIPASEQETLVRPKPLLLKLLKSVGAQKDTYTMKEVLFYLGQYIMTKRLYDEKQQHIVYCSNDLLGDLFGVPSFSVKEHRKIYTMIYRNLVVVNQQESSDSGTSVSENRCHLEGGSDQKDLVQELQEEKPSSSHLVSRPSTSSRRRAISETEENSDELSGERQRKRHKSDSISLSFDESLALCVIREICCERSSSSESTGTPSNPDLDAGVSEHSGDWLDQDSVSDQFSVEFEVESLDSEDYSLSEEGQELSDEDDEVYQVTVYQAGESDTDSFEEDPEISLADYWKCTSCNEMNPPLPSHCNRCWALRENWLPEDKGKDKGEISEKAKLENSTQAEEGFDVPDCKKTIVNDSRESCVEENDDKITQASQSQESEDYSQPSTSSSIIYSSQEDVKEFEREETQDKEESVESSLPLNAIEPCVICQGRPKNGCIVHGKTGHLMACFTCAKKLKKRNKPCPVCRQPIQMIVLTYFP
Beta apoptosis: blocks beta cell apoptosis. INS-1E cytokine-induced death, ATP luminescence, 48 h; percent of positive-control rescue, neutral wells zero. protection from apoptosis, % (no concentration beside the values). 0.8% of 300,000 active. AID 435005;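 active = Every replicate reaches about 75%, or at least half do and their mean reaches it too, limit read from the data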;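 also: 0% = cytokine-treated negative control wells and 100% = positive control rescue; higher means more ATP so stronger rescue from cytokine killing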
Gli-Sufu block: Gli-Sufu pathway antagonism. Sufu-KO-LIGHT fibroblasts, Gli luciferase reporter luminescence. inhibition, % at 5 µM. 0.74% of 340,000 active. AID 588413;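 active = inhibition above about 55%, limit read from the data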;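 also: 0% = DMSO-treated cells and 100% = wells with medium but no cells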
GRIN3A LBD mod: modulates the human NR3A ligand-binding domain; NR3A LBD differential scanning fluorimetry, Tm shift; 0% = protein alone, 100% = glycine-bound protein; Tm shift relative to glycine control, % at 25 µM; 2.5% of 340,000 active; AID 1259313;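 active = melting temperature shift of at least 10% of the positive control shift, at one fixed dose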
Mdm2 MdmX conf: confirmation of human Mdm2/MdmX interaction inhibitors; shares compounds with Mdm2-MdmX inh; Mdm2-MdmX binding, luminescent assay; inhibition, % at 8 µM; 55% of 10,000 active; in the data active = inhibition above about 40%
Full FLuc ctr: inhibits full-length luciferase, flagging false Mdm2/MdmX hits. shares compounds with Mdm2-MdmX inh. AID 504607. 77% of 6,200 active. SaOS-2 full-length luciferase counterscreen, luminescence. inhibition, % at 8 µM;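 active = mean inhibition at 8 µM reaching about 37%, which flags the compound as non-specific, limit read from the data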;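 also: p53-null SaOS-2 cells with luciferase driven by a doxycycline-inducible promoter; compound on cells about two nights before reading with doxycycline added after day one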
* hit, by the source's call; x = no result shown. A selection: hits, their analogues and other compounds. The true share with any hit is near 6.6%.

SMILES | MPTP block | CSC inhib | Mdm2-MdmX inh | Beta apoptosis | Gli-Sufu block | GRIN3A LBD mod | Mdm2 MdmX conf | Full FLuc ctr
COc1ccccc1/C=N/N1C(=O)C(CC(=O)Nc2ccc([N+](=O)[O-])cc2OC)SC1=Nc1cccc(C)c1C (stereo not given) | x | 54.8 | 64.5* | 2.6 | x | x | 46.9* | 77.9*
CC1CCCC(NC(=O)c2ccc3snnc3c2)C1C (stereo not given) | -0.8 | -2.1 | 20.7 | 6.7 | -4.5 | 1.8 | x | x
C=CC[C@@H](CC(=O)N[C@H](CO)Cc1ccccc1)C(=O)N[C@H](COC(=O)[C@@H](CC=C)Cc1ccc(F)cc1)C(C)(C)C | 0.5 | 5.5 | 36.6 | 1.1 | -6.4 | -10.3 | x | x
COc1ccc(-c2nnc(OC)c3ccccc23)cc1 | -0.3 | -8.7 | 28.9 | -3.3 | 1.5 | 0.1 | x | x
CCOC(=O)c1c(C)[nH]c(C)c1S(=O)(=O)N1CCN(c2ccc([N+](=O)[O-])cc2)CC1 | 0.6 | -2.3 | 24.7 | -12.8 | -14.9 | -11.2 | x | x
CCOC(=O)c1ccc(NC(=O)NCc2ccccc2)cc1 | 28.0 | 5.4 | -41.8 | -5.5 | -21.6 | -28.8 | x | x
O=C(N=Nc1c(O)[nH]c2ccccc12)c1cc(NS(=O)(=O)c2cccs2)cc(NS(=O)(=O)c2cccs2)c1 | 7.0 | 7.5 | 77.0* | -4.6 | 2.1 | 0.6 | 30.8 | 79.9*
CCN(CC)Cc1c(C(=O)N/N=C/c2cccnc2)nnn1-c1nonc1N | -0.3 | x | -11.8 | -0.1 | -8.4 | -0.2 | x | x
COc1cc(-c2cc(C(=O)Nc3ccc(S(=O)(=O)NCc4ccco4)cc3)c3ccccc3n2)cc(OC)c1OC | 0.0 | 16.8 | 63.4* | 11.4 | 13.6 | -6.5 | 77.2* | 49.6*
COC(=O)c1c(C)n(-c2ccc(OC)cc2)c2ccc(O)cc12 | 1.3 | x | 66.5* | 1.0 | -9.9 | -7.0 | 63.5* | 20.4
COc1ccc(NS(=O)(=O)c2cccs2)cn1 | 1.5 | -6.5 | 79.4* | -6.3 | 0.4 | 0.0 | 11.5 | x
Cc1nn(C(C)C)c(C)c1CN1CCC(C(=O)Nc2cccc(-c3cccc(F)c3)c2)CC1 | 1.1 | 30.5 | 78.5* | 5.1 | 39.2 | 1.7 | 51.5* | 62.1*
COc1ccc(NC(=O)c2cccc3c(Br)cccc23)cc1 | 3.1 | 15.6 | 4.8 | -2.7 | -2.3 | 3.2 | x | x
C=CCC[C@H](Cc1ccc(F)cc1)C(=O)OC[C@H](Cc1c[nH]c2ccccc12)NC(=O)[C@@H](CC=C)CC(=O)N[C@@H](CO)Cc1ccccc1 | -0.3 | 39.2 | 77.4* | 52.3 | 1.6 | -5.2 | 42.1* | 49.0*
CC(=O)c1cccc(Nc2ncnc3ccc(Br)cc23)c1 | 2.8 | -2.1 | 67.3* | 8.1 | -10.1 | -0.2 | 46.8* | 38.4*
N#Cc1c(C(F)(F)F)cc(-c2ccc(F)cc2)nc1SCC(=O)O | -3.8 | -2.7 | -21.7 | 2.3 | 5.1 | -0.6 | x | x
O=C(COC(=O)c1ccc[nH]c1=O)NCCCc1ccccc1 | -0.5 | -12.2 | -16.9 | 0.0 | -5.5 | 0.1 | x | x
Cc1oc(-c2cccc(Cl)c2)nc1CS(=O)(=O)CC(=O)NC1CCCC1 | -0.5 | -11.2 | 2.2 | -1.7 | -7.3 | 0.3 | x | x
CCCCOC(=O)c1ccc(NC(=O)COC(=O)c2ccc3ncsc3c2)cc1 | -2.1 | -4.3 | 2.6 | 0.3 | -26.8 | 6.8 | x | x
Cc1cccc(C)c1NC(=O)C1(C)CSCC(=O)N1CCCn1ccnc1 (stereo not given) | 6.5 | x | x | x | x | x | x | x
COc1ccc2nc(NC(=O)C3CCN(S(=O)(=O)c4cccc5nsnc45)CC3)sc2c1 | -0.6 | 37.8 | 65.3* | x | 19.1 | -0.2 | 66.1* | 38.6*
Nc1ccc2c(c1)C(=O)C(=O)c1ccccc1-2 | 2.7 | -5.2 | 98.3* | 106.7* | 19.3 | 4.2 | 99.1* | 0.8
COc1ccc(S(=O)(=O)N2CCC[C@H]2C(=O)N2CCC[C@H]2C(=O)N(C)Cc2ccccc2)cc1C | -1.6 | x | x | x | x | x | x | x
CCN(c1ccccc1)S(=O)(=O)c1cc(C(=O)Nc2ccccc2Cl)ccc1F | 1.9 | x | 26.4 | x | -4.9 | -8.9 | x | x
CCOC(=O)C1(C(=O)OCC)CCN(S(=O)(=O)c2ccccc2)CC1 | -0.6 | x | x | x | -0.7 | -0.2 | x | x
Cc1ccc(S(=O)(=O)CC(=O)Nc2ncc([N+](=O)[O-])s2)cc1 | 0.3 | 5.1 | 5.6 | 0.6 | 15.2 | -0.7 | x | x
CC(C)C(=O)Nc1ccc(C(=O)N/N=C/c2cc(Br)cc(Br)c2O)cc1 | 6.7 | 83.5* | 66.2* | 79.0* | 2.5 | 31.3* | 22.3 | x
O=C(OCc1ccc(Br)cc1)c1cnc(Cl)c(Cl)c1 | -0.2 | x | 68.6* | 4.0 | 47.0 | -1.9 | 48.1* | 95.7*
